MITF TRPM1 HTS = MITF TRPM1 promoter activation in melanoma cells; SK-MEL-5 TRPM1-promoter luciferase, 24 h; % of positive control, neutral wells = 0; actives 0.75% (n = 300,000); activation, % at 12.5 µM; AID 588334;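 active means mean activation of at least 80% with every replicate also reaching 80%; inconclusive means mean reaches 80% but some replicate falls short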;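 further: 0% = neutral control wells and 100% = parthenolide positive control wells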
esBAF inh = inhibitors of esBAF chromatin remodeling in mouse ES cells. AID 602393. reporter increase, % at 12.5 µM. actives 2% (n = 350,000). Bmi1-luciferase knock-in reporter, 24 h; 100% = twice the neutral-well signal; in the data active means activation above about 40%; inconclusive means no clear call, values can overlap the other calls;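 further: 0% = median of the plate's neutral control wells and 100% = double that signal; a rise in the Bmi1 reporter signal indicates esBAF inhibition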
Wnt bcat act = activators of Wnt/beta-catenin signaling; Wnt/beta-catenin reporter cell assay, activator, plate reader; activation, % at 9.35 µM; actives 1.2% (n = 300,000); AID 743398; in the data active means activation above about 30%, passing the limit was not always enough; inconclusive means no clear call, values can overlap the other calls;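 further: 0% = neutral control wells and 100% = positive control wells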
Statin myotox sup = suppression of simvastatin myotoxicity. C2C12 myotubes + simvastatin, ATP luminescence, 48 h; scaled: DMSO 0, geranylgeraniol control 100. rescue of ATP level, % at 7.49 µM. actives 0.78% (n = 330,000). AID 602340;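 active means mean ATP rescue above about 67%, or every replicate alone reaching that limit, limit read from the data, passing the limit was not always enough; inconclusive means no clear call, values can overlap the other calls; inactive means mean under the limit and some replicate under it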;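 further: myotubes were challenged with 10 µM simvastatin during compound exposure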
* hit, by the source's call; ? = inconclusive; · = no result shown. A selection: hits, their analogues and other compounds. The true share with any hit is near 3%.

SMILES	MITF TRPM1 HTS	esBAF inh	Wnt bcat act	Statin myotox sup
O=C(Nc1ccc(Br)cn1)c1ccc2ccccc2c1	·	56*	17	2
O=C(Nc1ccc2oc(-c3ccccc3)nc2c1)c1ccncc1	19	54*	·	-19
COc1cn(-c2ccccc2)nc1C(=O)Nc1ccc(C)cc1	46	?	14	-10
COc1ccc(S(=O)(=O)Nc2ccc3c(c2)C(=O)N([C@H](C)CO)C[C@@H](C)[C@H](CN(C)Cc2ccc(C(=O)O)cc2)O3)cc1	·	1	·	·
Nc1nc(-c2ccccc2)cs1	38	?	·	0
C[C@H]1CN([C@@H](C)CO)C(=O)CCCn2cc(nn2)CO[C@H]1CN(C)C(=O)CCCN(C)C	·	2	·	0
COC(=O)C[C@H]1C[C@H]2c3cc(NC(=O)c4ccc5c(c4)OCO5)ccc3O[C@H]2[C@H](CO)O1	·	8	·	1
O=C(Nc1ccc(-c2nc3ccccc3o2)cc1)c1cccnc1	32	50*	42*	-90
COC(=O)c1ccc(NC(=O)Cc2ccc(F)cc2)cc1	30	33	1	9
N#Cc1ccc(-c2nnnn2-c2ccc3c(c2)OCO3)cc1	3	0	0	107*
CC1CCN(CCc2nc3cc(NC(=O)Nc4ccccc4)ccc3n2C)CC1	·	44*	22	-13
N#C[C@@H]1[C@@H](c2ccccc2)[C@H](CO)N1C(=O)Cc1ccccn1	·	-1	·	4
COc1ccccc1N1Cc2ccc(OC)c(OC)c2C1=O	2	4	3	10
O=[N+]([O-])c1ccc2nc(-c3ccc(Cl)cc3)n(OCc3ccccc3)c2c1	·	68*	65*	-16
C[C@@H]1CN([C@@H](C)CO)C(=O)c2cc(C3=CCCC3)cnc2O[C@H]1CN(C)Cc1ccccn1	·	-5	·	33
CC(=O)Nc1ccc(OC(=O)Oc2ccc(NC(C)=O)cc2)cc1	20	-3	1	8
CNC[C@@H]1Oc2ccc(NC(=O)Nc3ccc(OC)cc3)cc2CC(=O)N([C@@H](C)CO)C[C@@H]1C	·	-4	·	-14
O=C(CCN1C(=O)c2cccc3cccc(c23)C1=O)N1CCOCC1	83*	53*	26	6
O=C1C(=Cc2cccs2)CCc2ccccc21	·	·	48*	·
Cc1c(/C=C/C(=O)c2cccs2)cnn1C	50	33	57*	-2
CCCNC(=O)N(C)C[C@@H]1Oc2ncc(-c3ccc(F)cc3)cc2C(=O)N([C@@H](C)CO)C[C@@H]1C	·	3	·	7
CC(C)(C)c1nnc(NC(=S)Nc2ccccc2)s1	53	75*	17	1
Cc1cc(C(=O)Nc2ccc(OCc3ccccc3)cc2)c(C)o1	64	44*	28	-27
CCS(=O)(=O)NCC[C@H]1CC[C@H](NS(=O)(=O)c2cccc(Cl)c2)[C@@H](CO)O1	·	-5	·	10
COC(=O)N/N=C\C=C\c1ccc2c(c1)OCO2	32	·	·	·
SMILES	MITF TRPM1 HTS	esBAF inh	Wnt bcat act	Statin myotox sup
C[C@@H]1CN([C@@H](C)CO)C(=O)c2cc(NS(=O)(=O)c3ccc(F)cc3)ccc2O[C@H]1CN(C)Cc1ccc(-c2ccccc2)cc1	·	0	·	71*
c1ccc(-n2ncc3c(NC4CCCCCC4)ncnc32)cc1	·	55*	24	-64
CCCc1ccc(OCc2ccc(C(=O)O)o2)c(OC)c1	-8	11	·	2
O=C(O)c1ccc(-c2noc(-c3cccc(Cl)c3)n2)cc1	87*	63*	17	-36
C[C@H]1CN([C@@H](C)CO)C(=O)c2cccc(NS(=O)(=O)c3ccccc3)c2O[C@H]1CN(C)C(=O)Nc1ccc(F)cc1	·	-4	·	-5
Cc1ccc(NC(=O)C2CCCN(S(=O)(=O)c3cccs3)C2)cc1 (centres undefined)	-8	17	-1	78*
O=C(C[C@H]1C=C[C@H](NC(=O)c2cccc(F)c2)[C@@H](CO)O1)NCc1ccccc1	·	-4	·	2
CCC1=NN(C(=O)c2ccccc2Br)C(O)(c2ccc(Br)cc2)C1 (centres undefined)	-6	·	-2	·
C[C@@H]1CCCCO[C@H](CN(C)C(=O)c2ccccc2)[C@@H](C)CN([C@H](C)CO)C(=O)c2cc(NC(=O)Nc3ccc(F)cc3)ccc2O1	·	0	·	·
CC(C(=O)Nc1ccc(F)c(F)c1)N1CCN(C)CC1 (centres undefined)	-4	-2	1	-5
C[C@H]1CN([C@@H](C)CO)C(=O)c2cc(NS(C)(=O)=O)ccc2O[C@@H]1CN(C)S(=O)(=O)c1ccc(F)cc1	·	-1	·	-19
C[C@H]1CCCCO[C@@H](CN(C)Cc2ccncc2)[C@@H](C)CN([C@@H](C)CO)C(=O)c2cc(NC(=O)Nc3ccc4c(c3)OCO4)ccc2O1	·	80*	·	·
CC(=O)c1c(C)[nH]c(C(=O)Nc2nc(-c3ccccc3)c(C)s2)c1C	111*	·	·	·
C[C@@H]1CN([C@H](C)CO)C(=O)Cc2cc(NS(C)(=O)=O)ccc2O[C@H]1CN(C)Cc1ccc(-c2ccccc2)cc1	·	0	·	12

Bioassay records deposited in PubChem BioAssay by Broad Institute.
